The nature of experiment [1]: NCI Yeast Anticancer Drug Screen. Data for the rad50 strain (AID 155).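 Further: 0% = growth of vehicle-only cultures of the same strain.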 Particulars: S. cerevisiae rad50 strain growth inhibition, active compounds read high. In outline:
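Relative growth inhibition (compound vs vehicle) was measured in yeast with a defined repair-gene alteration.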

A short description of experiment [2]: NCI Yeast Anticancer Drug Screen. Data for the mec2-1 strain (AID 157). Particulars: S. cerevisiae mec2-1 strain, active compounds read high. Put shortly: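 Cells of the genetically defined mec2-1 yeast strain are incubated with test compound. Inhibition of growth is calculated against vehicle-treated controls.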
Experiment [3] is described as follows: NCI Yeast Anticancer Drug Screen. Data for the sgs1 mgt1 strain (AID 161).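 Further: 0% = growth of cultures given vehicle only.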 As to conditions: S. cerevisiae sgs1 mgt1 strain, active compounds read high. Put shortly: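 Read-out: growth inhibition vs vehicle controls. Cells: mutant yeast strain deficient in DNA damage repair.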
Experiment [4] is described as follows: NCI Yeast Anticancer Drug Screen. Data for the cln2 rad14 strain (AID 165).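 Further: 0% = growth equal to vehicle treated cultures.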 Particulars: S. cerevisiae cln2 rad14 strain, active compounds read high. In outline: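 The screen exposed genetically defined yeast (cln2 rad14) to test compounds and scored growth inhibition relative to vehicle-treated controls.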
Experiment [5] is described as follows: NCI Yeast Anticancer Drug Screen. Data for the bub3 strain (AID 167). Particulars: S. cerevisiae bub3 mutant strain, active compounds read high. Put shortly: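 Screening used yeast with an engineered genetic alteration affecting cell cycle control. Compound-exposed cultures were compared with vehicle cultures, and reduced growth was taken as inhibition.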
A short description of experiment [6]: NCI Yeast Anticancer Drug Screen. Data for the mlh1 rad18 strain (AID 175). Particulars: S. cerevisiae mlh1 rad18 strain growth inhibition, active compounds read high. In outline:
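Compound-treated yeast growth, normalised to vehicle controls. Strain bears defined DNA repair mutations.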

The mark [7] stands for this setting: at 5.0 µM (retest, dose inferred, filed as 0.5).
Setting [8] is: at 50.0 µM (retest, dose inferred, filed as 5.0).

Each structure is given as a SMILES string. About 79,000 compounds went through this panel and 15% of them were active in at least one assay; those are over-represented in the sample as a whole. Values without a mark were called inactive. Active and inactive are the calls of the source. No stated cut-off is given here; in the data, active means growth inhibition above about 70%; inactive means the rest.

Consider `CCOC(=O)NC(NC(=O)OCC)C(=O)Nc1cccc2c(OC(=O)C(NC(=O)OCC)NC(=O)OCC)c(N=Nc3ccc(S(=O)(=O)Nc4nccs4)cc3)cc(N=Nc3ccc(S(=O)(=O)Nc4nccs4)cc3)c12` (tested in a mixture with another compound), for which the growth inhibition in experiment [1] (setting [7]) was 94% (active); in experiment [1] (setting [8]), 43%; in experiment [1] (at 50.0 µM) it was 78.7% (active); in experiment [2] (setting [7]), 97% (active); in experiment [2] (setting [8]) it was 59%; in experiment [2] (at 50.0 µM), 74.9% (active). In addition, the growth inhibition in experiment [3] (setting [7]) was 96% (active); in experiment [3] (setting [8]), 58%; in experiment [3] (at 50.0 µM), 65.8%; in experiment [4] (setting [7]) it was 95% (active); in experiment [4] (setting [8]), 70% (active); in experiment [4] (at 50.0 µM) it was 70.3% (active). Moreover, the growth inhibition in experiment [5] (setting [7]) was 95% (active); in experiment [5] (setting [8]), 59%; in experiment [5] (at 50.0 µM) it was 61.8%; in experiment [6] (setting [7]) it was 88% (active); in experiment [6] (setting [8]) it was 29%; in experiment [6] (at 50.0 µM), 83.1% (active).
Turning to `COc1ccc(CC[N+]2(C)COc3cc4oc(=O)cc(C)c4cc3C2)cc1OC` (stereo not given), the growth inhibition is 5% in experiment [1] (setting [7]); 9% in experiment [1] (setting [8]); -42.5% in experiment [1] (at 50.0 µM); 0% in experiment [2] (setting [7]); -14% in experiment [2] (setting [8]); -33.5% in experiment [2] (at 50.0 µM). Further, the growth inhibition in experiment [3] (setting [7]) is 0%; in experiment [3] (setting [8]) it was -6%; in experiment [3] (at 50.0 µM) it was -27.9%; in experiment [4] (setting [7]), -21%; in experiment [4] (setting [8]), 9%; in experiment [4] (at 50.0 µM), 34.6%. Besides, the growth inhibition in experiment [5] (setting [7]) is -8%; in experiment [5] (setting [8]), 0%; in experiment [5] (at 50.0 µM) it was -20.9%; in experiment [6] (setting [7]) it was 9%; in experiment [6] (setting [8]), 7%; in experiment [6] (at 50.0 µM), -32.5%.
For `O=S(=O)(Nc1ccc2ccccc2c1)c1ccccc1`, the growth inhibition is -10% in experiment [1] (setting [7]); 98% (active) in experiment [1] (setting [8]); 97.7% (active) in experiment [1] (at 50.0 µM); -21% in experiment [2] (setting [7]); 99% (active) in experiment [2] (setting [8]); 98% (active) in experiment [2] (at 50.0 µM). Besides, the growth inhibition in experiment [3] (setting [7]) was 2%; in experiment [3] (setting [8]) it was 99% (active); in experiment [3] (at 50.0 µM) it was 97.8% (active); in experiment [4] (setting [7]), 7%; in experiment [4] (setting [8]), 93% (active); in experiment [4] (at 50.0 µM), 92.2% (active). The growth inhibition was -9% in experiment [5] (setting [7]); 99% (active) in experiment [5] (setting [8]); 97.2% (active) in experiment [5] (at 50.0 µM); -18% in experiment [6] (setting [7]); 98% (active) in experiment [6] (setting [8]); 98% (active) in experiment [6] (at 50.0 µM).
For the compound `OCC(O)C(OC1OC(CO)C(O)C(O)C1O)C(O)C(/C=N/Nc1ccc(Br)cc1)=N/Nc1ccc(Br)cc1` (stereo not given), the growth inhibition in experiment [1] (setting [7]) was -3%; in experiment [1] (setting [8]), 98% (active); in experiment [1] (at 50.0 µM), 99.3% (active); in experiment [2] (setting [7]) it was -11%; in experiment [2] (setting [8]), 98% (active); in experiment [2] (at 50.0 µM) it was 98.5% (active). Further, the growth inhibition is 2% in experiment [3] (setting [7]); 99% (active) in experiment [3] (setting [8]); 98.5% (active) in experiment [3] (at 50.0 µM); -41% in experiment [4] (setting [7]); 99% (active) in experiment [4] (setting [8]); 98.9% (active) in experiment [4] (at 50.0 µM). The growth inhibition in experiment [5] (setting [7]) is 23%; in experiment [5] (setting [8]), 99% (active); in experiment [5] (at 50.0 µM) it was 97.9% (active); in experiment [6] (setting [7]), 13%; in experiment [6] (setting [8]), 98% (active); in experiment [6] (at 50.0 µM) it was 98.5% (active).
Consider `CCN(CC)CCOc1ccc(-c2nc3cc(Cl)ccc3s2)cc1`, for which the growth inhibition in experiment [1] (setting [7]) is 29%; in experiment [1] (setting [8]), 88% (active); in experiment [1] (at 50.0 µM), 75% (active); in experiment [2] (setting [7]), 54%; in experiment [2] (setting [8]) it was 86% (active); in experiment [2] (at 50.0 µM), 35.8%. The growth inhibition in experiment [3] (setting [7]) is 23%; in experiment [3] (setting [8]), 91% (active); in experiment [3] (at 50.0 µM), 91% (active); in experiment [4] (setting [7]) it was 31%; in experiment [4] (setting [8]) it was 84% (active); in experiment [4] (at 50.0 µM) it was 48%. Also, the growth inhibition is 61% in experiment [5] (setting [7]); 90% (active) in experiment [5] (setting [8]); 85.7% (active) in experiment [5] (at 50.0 µM); 39% in experiment [6] (setting [7]); 82% (active) in experiment [6] (setting [8]); 83.3% (active) in experiment [6] (at 50.0 µM).
For the compound `Cc1cc(N)c2c(c1O)C(=O)c1ccccc1C2=O`, the growth inhibition is -2% in experiment [1] (setting [7]); 47% in experiment [1] (setting [8]); 7.5% in experiment [1] (at 50.0 µM); -1% in experiment [2] (setting [7]); 26% in experiment [2] (setting [8]); 7.35% in experiment [2] (at 50.0 µM). Also, the growth inhibition in experiment [3] (setting [7]) was -5%; in experiment [3] (setting [8]), 39%; in experiment [3] (at 50.0 µM) it was -0.6%; in experiment [4] (setting [7]), 0%; in experiment [4] (setting [8]), 21%; in experiment [4] (at 50.0 µM), 25.1%. The growth inhibition in experiment [5] (setting [7]) was -5%; in experiment [5] (setting [8]) it was 42%; in experiment [5] (at 50.0 µM), 20.8%; in experiment [6] (setting [7]), -3%; in experiment [6] (setting [8]), 47%; in experiment [6] (at 50.0 µM) it was 18.2%.
Turning to `O=C(O)CC1(C(=O)O)CCCCC1`, the growth inhibition in experiment [1] (setting [7]) is -9%; in experiment [1] (setting [8]) it was 15%; in experiment [1] (at 50.0 µM), -16.4%; in experiment [2] (setting [7]), -4%; in experiment [2] (setting [8]), -1%; in experiment [2] (at 50.0 µM), -16.6%. Further, the growth inhibition is -5% in experiment [3] (setting [7]); -13% in experiment [3] (setting [8]); -21.6% in experiment [3] (at 50.0 µM); 6% in experiment [4] (setting [7]); 0% in experiment [4] (setting [8]); 18.4% in experiment [4] (at 50.0 µM). The growth inhibition in experiment [5] (setting [7]) is -13%; in experiment [5] (setting [8]), -14%; in experiment [5] (at 50.0 µM) it was -6.9%; in experiment [6] (setting [7]), 11%; in experiment [6] (setting [8]), 17%; in experiment [6] (at 50.0 µM), 2.7%.
For the compound `Cc1ccc(S(=O)(=O)Nc2ccccc2Cl)cc1`, the growth inhibition was 11% in experiment [1] (setting [7]); 95% (active) in experiment [1] (setting [8]); 94% (active) in experiment [1] (at 50.0 µM); 11% in experiment [2] (setting [7]); 97% (active) in experiment [2] (setting [8]); 77.3% (active) in experiment [2] (at 50.0 µM). The growth inhibition in experiment [3] (setting [7]) is 7%; in experiment [3] (setting [8]), 99% (active); in experiment [3] (at 50.0 µM), 96.5% (active); in experiment [4] (setting [7]), 6%; in experiment [4] (setting [8]) it was 96% (active); in experiment [4] (at 50.0 µM), 88.5% (active). Moreover, the growth inhibition is 5% in experiment [5] (setting [7]); 98% (active) in experiment [5] (setting [8]); 94.2% (active) in experiment [5] (at 50.0 µM); 13% in experiment [6] (setting [7]); 97% (active) in experiment [6] (setting [8]); 93.8% (active) in experiment [6] (at 50.0 µM).
`Nc1ccc(C2CCC[C@H]2c2ccc(N)cc2)cc1` (stereo not given in full): the growth inhibition is 0% in experiment [1] (setting [7]); 93% (active) in experiment [1] (setting [8]); 48.8% in experiment [1] (at 50.0 µM); 15% in experiment [2] (setting [7]); 87% (active) in experiment [2] (setting [8]); 46.8% in experiment [2] (at 50.0 µM). The growth inhibition was 14% in experiment [3] (setting [7]); 90% (active) in experiment [3] (setting [8]); 53.2% in experiment [3] (at 50.0 µM); 1% in experiment [4] (setting [7]); 66% in experiment [4] (setting [8]); 39.6% in experiment [4] (at 50.0 µM). Further, the growth inhibition in experiment [5] (setting [7]) is -3%; in experiment [5] (setting [8]), 81% (active); in experiment [5] (at 50.0 µM), 58.6%; in experiment [6] (setting [7]), 21%; in experiment [6] (setting [8]) it was 95% (active); in experiment [6] (at 50.0 µM), 49.1%.
As for `NC(N)=N/N=C/c1ccc([N+](=O)[O-])o1`, the growth inhibition was 11% in experiment [1] (setting [7]); 22% in experiment [1] (setting [8]); 66% in experiment [1] (at 50.0 µM); 4% in experiment [2] (setting [7]); 13% in experiment [2] (setting [8]); 49% in experiment [2] (at 50.0 µM). The growth inhibition in experiment [3] (setting [7]) is 3%; in experiment [3] (setting [8]), 16%; in experiment [3] (at 50.0 µM), 70.2% (active); in experiment [4] (setting [7]), 3%; in experiment [4] (setting [8]), 7%; in experiment [4] (at 50.0 µM) it was 25.2%. The growth inhibition in experiment [5] (setting [7]) is 6%; in experiment [5] (setting [8]) it was 39%; in experiment [5] (at 50.0 µM), 28.7%; in experiment [6] (setting [7]), 10%; in experiment [6] (setting [8]) it was 23%; in experiment [6] (at 50.0 µM), 61.4%.

Source of the values: PubChem BioAssay (NCI).
